Results as given in PubChem BioAssay AID1851 (National Center for Advancing Translational Sciences (NCATS), 2009).
The campaign covered roughly 16,000 compounds. About 5,100 (32%) were called active. Roughly 25% stayed inconclusive and do not appear here. Calls follow the shape of the dose curve; as a rule, active = well fitted curve in the direction sought with a large enough effect; inconclusive = small, poorly fitted or top-dose-only effect, or effect the other way; inactive = no such curve, though single readings can be large or run the other way. This is one part of the list.

Molecular target: Cytochrome P450 3A4 (Homo sapiens) (UniProt P08684)
Sequence (P08684 whole entry, looked up): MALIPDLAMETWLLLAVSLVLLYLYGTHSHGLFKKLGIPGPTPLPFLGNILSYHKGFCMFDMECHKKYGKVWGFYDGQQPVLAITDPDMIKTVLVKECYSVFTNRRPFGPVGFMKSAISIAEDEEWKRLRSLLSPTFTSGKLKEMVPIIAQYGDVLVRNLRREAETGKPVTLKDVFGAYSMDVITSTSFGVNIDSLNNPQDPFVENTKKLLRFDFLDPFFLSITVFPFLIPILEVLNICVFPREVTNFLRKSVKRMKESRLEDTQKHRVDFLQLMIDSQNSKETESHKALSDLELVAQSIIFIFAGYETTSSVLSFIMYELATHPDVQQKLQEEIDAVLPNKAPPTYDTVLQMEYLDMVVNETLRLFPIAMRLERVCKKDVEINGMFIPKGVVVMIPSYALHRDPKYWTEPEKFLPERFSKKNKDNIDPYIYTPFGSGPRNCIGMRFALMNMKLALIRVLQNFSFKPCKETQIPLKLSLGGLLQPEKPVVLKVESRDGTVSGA
Experiment: Cytochrome panel assay with activity outcomes
Conditions: recombinant CYP, pro-luciferin dealkylation, luminescence, p450-cyp3a4; series mostly up to 57.1 µM
% is scaled to controls: 0 for no effect and ±100 for the full control effect.

| Structure (SMILES) | AC50 | activity, negative = inhibition |
| --- | --- | --- |
| Nc1ncnc2c1nc(Sc1ccc(Cl)cc1)n2[C@@H]1O[C@H]2COP(=O)(O)O[C@@H]2[C@H]1O | inactive | – |
| CCN(CC)Cc1c(O)c(Cl)cc2c3c(c(=O)oc12)CCCC3 | inactive | – |
| CCc1c(C)nc2ccc(Br)cc2c1Cl | inactive | – |
| NC(=O)C(=O)O | inactive | – |
| C=C(Br)CN(C)CC(=C)Br | – | -1.54% [at 11.4 µM] (inactive) |
| O=C(COc1ccccc1)Nc1ccc(-c2nnc(-c3ccco3)o2)cc1 | inactive | – |
| COC(=O)CCC(=O)Nc1cccc2ccccc12 | inactive | – |
| CC(C)N(Cc1ccccc1)S(=O)(=O)c1n[nH]c(C(C)(C)C)n1 | – | -24.5% [at 11.4 µM] (inactive) |
| CCCCCCN(CCCCCC)C(=O)Cc1c(-c2ccc(F)cc2)[nH]c2ccccc12 | 2.51 µM (active) | – |
| Cc1[nH]n2c(=O)c(C#N)c(-c3ccccc3)nc2c1-c1ccccc1 | inactive | – |
| CC(C)NC(=O)N1CC2(CCN(S(=O)(=O)c3ccccc3)CC2)C1 | inactive | – |
| O=C(CSc1ccc(Cl)cc1)Nc1ccc(N2CCN(C(=O)c3ccc(Cl)cc3)CC2)cc1 | 0.891 µM (active) | – |
| CCOC(=O)N1CCC(NC(=O)CS(=O)(=O)Cc2nc(-c3cccc(OC)c3)oc2C)CC1 | 7.08 µM (active) | – |
| CCC(C)NCc1ccc(C(=O)OC)o1 (stereo unspecified) | inactive | – |
| Cn1cc(C2=C(c3ccc(Cl)cc3Cl)C(=O)NC2=O)c2ccccc21 | 2.51 µM (active) | – |
| O=C(O)c1nn(-c2ccc(Cl)cc2)c2c1C(=O)c1ccccc1C2=O | – | -4.55% [at 11.4 µM] (inactive) |
| C[N+]1(NCC[N@@+]2(C)CCc3ccccc3C2)CCCCC1 | – | 0.246% [at 11.4 µM] (inactive) |
| Fc1ccccc1NC(=S)NCCc1ccccc1 | 12.6 µM (active) | – |
| CCn1cnc2sc(C(=O)N3CCN(c4ccc(OC)cc4)CC3)c(C)c2c1=O | 12.6 µM (active) | – |
| Cc1cc2nnc(SCC(=O)OC(C)C)n2c2ccccc12 | inactive | – |
| CCc1c(C(=O)NCc2ccc3c(c2)OCO3)[nH]c(C)c1C(C)=O | 0.891 µM (active) | – |
| CCn1c(SCC(=O)NC2CCCCC2)nc2c(c1=O)SC(C)C2 (stereo unspecified) | 15.8 µM (active) | – |
| Cc1ccc(OCCCn2c(=O)sc3ccccc32)cc1 | 17.8 µM (active) | – |
| Cn1cccc1C(=O)N1CCC[C@@]2(CCN(C(c3ccccc3)c3ccccc3)C2)C1 | 12.6 µM (active) | – |

| Structure (SMILES) | AC50 | activity, negative = inhibition |
| --- | --- | --- |
| Cn1c(SCC(=O)NC2CC2)nnc1-c1cccc(NC(=O)c2ccccc2F)c1 | 12.6 µM (active) | – |
| CC(=O)NNc1nc2ccccc2s1 | inactive | – |
| O=C(N/N=C/c1ccccn1)c1ccco1 | inactive | – |
| CC(=O)Nc1ccc(NC(=O)Cn2c(-c3ccc(F)cc3)cnc2SCC(=O)Nc2c(C)cccc2C)cc1 | 3.16 µM (active) | – |
| COc1ccccc1CN1CC[C@@]2(CCCN(C(=O)c3c(C)noc3C)C2)C1 | 1.58 µM (active) | – |
| Cc1ccccc1-c1ccc2ncnc(N(C)C)c2c1 | 3.16 µM (active) | – |
| CCN(CC)CCc1nc(-c2ccccc2)no1 | inactive | – |
| N#CC(=C1CCCC1)c1nc(-c2ccccc2)cs1 | 15.8 µM (active) | – |
| N#CCCn1c(=O)c(CCc2ccccc2)nc2cnc(Oc3ccccc3)nc21 | 2.51 µM (active) | – |
| O=C(c1cccs1)n1nc(-c2ccc(Cl)cc2)nc1NCc1ccco1 | – | -4.78% [at 2.29 µM] (inactive) |
| COCCn1c(=O)c(-c2ccc(Cl)cc2)nc2cnc(N(C)C)nc21 | inactive | – |
| Cc1ccccc1-c1cc(C(=O)n2cccn2)c2cc(Cl)ccc2n1 | inactive | – |
| O=C(CCCn1c(=S)[nH]c2cc3c(cc2c1=O)OCO3)N1CCN(c2ncccn2)CC1 | 2 µM (active) | – |
| Cc1nc2cncnc2n(C2CC2)c1=O | 15.8 µM (active) | – |
| CCCCCCc1c(C[C@H](N)C(=O)O)o[nH]c1=O | inactive | – |
| CCc1ccccc1NC(=O)C1C(c2ccccc2)C1(Cl)Cl (stereo unspecified) | 15.8 µM (active) | – |
| O=C(NC(NC(=S)Nc1cc(Cl)ccc1Cl)C(Cl)(Cl)Cl)c1ccco1 (stereo unspecified) | 6.31 µM (active) | – |
| NC(=O)NCc1ccc(Cl)cc1 | – | 4.51% [at 11.4 µM] (inactive) |
| N[C@@H](CSS(=O)(=O)O)C(=O)O | inactive | – |
| CCc1ccc(CN(C(=O)c2cc3ccccc3oc2=O)C2CCS(=O)(=O)C2)cc1 (stereo unspecified) | 14.1 µM (active) | – |
| COC(=O)c1ccccc1NC(=O)c1cc2nc(C3CC3)cc(C(F)(F)F)n2n1 | inactive | – |
| O=S(=O)(O)[C@@H](CO)c1ccccc1 (tested in a mixture with another compound) | – | -1.16% [at 11.4 µM] (inactive) |
| COc1ccc(NC(=O)C2CC(=O)NC3=C2C(=O)CC(C)(C)C3)cc1 (stereo unspecified) | inactive | – |
| CC(=O)Nc1ccc(S(=O)(=O)N2CCN(c3nc(NC4CCCC4)c4ccccc4n3)CC2)cc1 | 3.16 µM (active) | – |

| Structure (SMILES) | AC50 | activity, negative = inhibition |
| --- | --- | --- |
| CC(=O)C[C@H](O)[C@@H](NC(=O)OC(C)(C)C)C(C)C | – | -26.2% [at 11.4 µM] (inactive) |
| CC(C)(C)c1ccc(COC(=O)CNC(=O)CNC(=O)Cc2ccccc2)cc1 | 12.6 µM (active) | – |
| CN(C)c1ccc(-c2ccc3ncnc(-n4ccnc4)c3c2)cc1 | 1 µM (active) | – |
| Cc1cc(Cl)ccc1OCCCC(=O)N1CCN(C)CC1 | 12.6 µM (active) | – |
| Cc1noc(C)c1-c1nccc(N2CCOCC2)n1 | inactive | – |
| Cc1noc(C)c1-c1nccc(NCc2cccs2)n1 | 15.8 µM (active) | – |
| COC(=O)[C@@]1(Cc2ccccc2)[C@H]2c3cc(C(=O)N4CCCC4)n(Cc4ccc(S(C)(=O)=O)cc4)c3C[C@H]2CN1C(=O)c1ccccc1 | 3.16 µM (active) | – |
| CN(C)C(=O)c1ccc(-c2nc(NCc3cccs3)c3ccccc3n2)cc1 | 15.8 µM (active) | – |
| Cc1cc(N2C(=O)C(O)=C(C(=O)c3cccs3)C2c2cccc(O)c2)no1 (stereo unspecified) | inactive | – |
| COc1ncc2nc(-c3ccccc3)c(=O)n(-c3ccccc3)c2n1 | inactive | – |
| Cc1ccc(-c2csc(C(C#N)=C3CCCC3)n2)cc1 | 20 µM (active) | – |
| NC(=O)c1cc[n+](CC2=C(C(=O)O)N3C(=O)[C@@H](NC(=O)[C@H](c4ccccc4)S(=O)(=O)[O-])[C@@H]3SC2)cc1 | inactive | – |
| c1cncc(-c2nnc3n2C2(CCCCC2)Cc2ccccc2-3)c1 | 1 µM (active) | – |
| CC1CCN(CCCCOc2ccccc2[N+](=O)[O-])CC1 | – | -4.5% [at 2.29 µM] (inactive) |
| N#Cc1ccc(OC(=O)c2ccc(N=C(N)N)cc2)cc1 | – | -10.9% [at 11.4 µM] (inactive) |
| Clc1ccccc1C(Nc1cnccn1)Nc1cnccn1 | – | -4.71% [at 11.4 µM] (inactive) |
| COc1cc([C@H](O)C(=O)O)ccc1O | inactive | – |
| Cc1ccc(C2C(C(=O)c3ccco3)=C(O)C(=O)N2c2nnc(C)s2)cc1 (stereo unspecified) | inactive | – |
| COc1ccc(C(=O)N2CCC3(CCN(Cc4ccc(C#N)cc4)CC3)CC2)cc1 | inactive | – |
| Cc1nc2ccccn2c1/C(O)=C1\C(=O)C(=O)N(CCN2CCOCC2)C1c1cccnc1 (stereo unspecified) | inactive | – |
| COC(=O)[C@@H]1O[C@@H](c2c(OC)c(OC)c(C)c(OC)c2OC)[C@H](C)[C@@H](O)[C@@H]1C | – | -7.25% [at 11.4 µM] (inactive) |
| Cc1cc(=O)c2ccccc2[nH]1 | inactive | – |
| Clc1ccccc1-c1ccc2ncnc(NCc3cccnc3)c2c1 | 2 µM (active) | – |
| CCCCn1nc2cc(C(=O)NCC3CC3)ccc2c1OCC | inactive | – |

| Structure (SMILES) | AC50 | activity, negative = inhibition |
| --- | --- | --- |
| CNC(=O)Oc1ccc2c(c1)[C@@]1(C)CCN(C)[C@@H]1N2C | inactive | – |
| C[C@@](N)(Cc1ccc(O)cc1)C(=O)O | inactive | – |
| COc1ccc2cc(C)c3nnc(SCC(=O)Nc4nc(-c5ccccc5)cs4)n3c2c1 | 2.24 µM (active) | – |
| O=S(=O)(c1ccccc1)N1CCC[C@@]2(CCN(c3ccncc3)C2)C1 | 3.98 µM (active) | – |
| Cc1noc(C)c1-c1nc(NCCN2CCOCC2)c2ccccc2n1 | 12.6 µM (active) | – |
| Cc1ccc(C(=O)N/C(=C\c2ccc(Br)cc2)c2nc(=S)[nH][nH]2)cc1 | 22.4 µM (active) | – |
| CCOC(=O)c1ccc(NC(=O)Nc2ccc3c4c(cccc24)C(=O)N3CC)cc1 | inactive | – |
| COc1ccc2[nH]cc(CCNc3cc(-c4ccccc4C)ncn3)c2c1 | 5.01 µM (active) | – |
| CCN(CC)C(=O)CSc1nnc(-c2cc3ccccc3cc2O)n1CC | 7.94 µM (active) | – |
| O=C1N=C(N2CCOCC2)S/C1=C/c1cccs1 | – | -4.33% [at 2.29 µM] (inactive) |
| COC(=O)[C@@]1(Cc2ccc(OC)cc2)[C@H]2c3cc(C(=O)N4CCCC4)n(Cc4ccc(C(F)(F)F)nc4)c3C[C@H]2CN1C(=O)c1ccccc1 | 3.16 µM (active) | – |
| CN(C)c1ncc2nc(-c3ccc(Cl)cc3)c(=O)n(C)c2n1 | inactive | – |
| COc1cccc(N2CCN(C(=O)Nc3ccc4c(c3)NC(=O)CO4)CC2)c1 | inactive | – |
| C=CCNC(=O)c1ccccc1Cl | inactive | – |
| Cc1cnc(CNc2ncnc3ccc(-c4ccoc4)cc23)cn1 | 15.8 µM (active) | – |
| O=S(=O)(c1ccccc1)N1CCC[C@@]2(CCN(C(c3ccccc3)c3ccccc3)C2)C1 | 3.16 µM (active) | – |
| Cc1ccc2nc(C3CCCN(C(=S)Nc4ccccc4C)C3)[nH]c2c1 (stereo unspecified) | 6.31 µM (active) | – |
| O=C(CSc1nc2ccccc2[nH]1)Nc1c(F)cccc1F | 14.1 µM (active) | – |
| COc1ncc2nc(-c3cccc(C#N)c3)c(=O)n(CCC#N)c2n1 | 25.1 µM (active) | – |
| CC1CCCC(C)N1CCNC(=O)Cn1nc(-c2ccccc2)ccc1=O (stereo unspecified) | inactive | – |
| CN(C)C(=O)CCc1nc(-c2ccc(C(C)(C)C)cc2)no1 | inactive | – |
| O=C(NCCCN1CCc2ccccc2C1)Nc1ccc(Cl)cc1 | inactive | – |
| COc1cc2c(cc1NC(=O)Nc1ccccc1)oc1ccccc12 | inactive | – |
| CCN(CC)C[C@@H](O)CN1CCCCc2nc(C)c(C)cc21 | – | -14.9% [at 11.4 µM] (inactive) |
